# Screening results (PubChem)
# Rows were chosen to be rich in hits. Some 2.5% of all compounds tested hit in one or more screens of this group.
# PTAP-TSG101 blk – qHTS Validation Assay for Inhibitors of HIV-1 Budding by Blocking the Interaction of PTAP/TSG101: Sytravon Library Screen. 44,000 tested, under 10 active. Potency, µM (series often up to 115 µM), actives largely listed as inhibitors. Tumor susceptibility gene 101 protein (Homo sapiens), Q99816. Fluorescence polarization, FITC-PTAP peptide/Tsg101, 20 min; further: potency means the concentration at half of the fitted maximal effect; 0% is about no effect
# Target sequence (Q99816 whole entry, looked up): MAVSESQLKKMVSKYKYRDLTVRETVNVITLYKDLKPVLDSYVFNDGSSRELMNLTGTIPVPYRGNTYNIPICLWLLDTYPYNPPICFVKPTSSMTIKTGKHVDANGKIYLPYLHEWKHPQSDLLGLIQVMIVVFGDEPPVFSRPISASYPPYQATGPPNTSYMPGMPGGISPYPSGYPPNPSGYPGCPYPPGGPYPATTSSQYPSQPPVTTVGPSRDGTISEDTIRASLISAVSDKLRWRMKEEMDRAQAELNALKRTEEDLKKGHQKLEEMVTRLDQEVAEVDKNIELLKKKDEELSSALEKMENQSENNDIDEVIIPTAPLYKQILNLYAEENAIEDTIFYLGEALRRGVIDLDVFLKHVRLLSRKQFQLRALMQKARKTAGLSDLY
#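 Fluorescence polarization: Tsg101 binding domain (10 uM final) in 10 mM HEPES pH 7.5, 0.15 M NaCl, 0.01% Tween 20, 3 mM EDTA, 0.1 mM TCEP; compounds pinned; FITC-PTAP peptide 50 nM final; 20 min, r.t.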
# GPR32 ag – qHTS for Agonists of Human Resolvin D1 Receptor DRV1; Probable G-protein coupled receptor 32 (Homo sapiens), O75388; activation, % at 76.9 µM; CHO-K1 GPR32 beta-arrestin PathHunter luminescence, 90 min; zero percent set by DMSO-only wells; 48,000 tested, 2.5% active;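 active means activation of at least 60% and not above a set upper limit, about 1 call in 100 departs from these limits; inconclusive means activation of 40% to 60%, or above that upper limit; inactive means activation under 40%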; further: 0% is about no effect
#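 GPR32 activation in stably transfected CHO-K1 cells, detected as beta-arrestin recruitment by enzyme-fragment complementation. Compound exposure: 90 min, 37 °C.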
# GALK inh – qHTS Assay for Inhibitors of Human Galactokinase (GALK): NCGC Sytravon Library Screen; P51570; recombinant GALK, Kinase-Glo ATP luminescence, 1 h; Potency, µM (highest dose often 57.5 µM), for inactives: top-dose activity, negative = inhibition, usual class: inhibitors; 44,000 tested, under 10 active;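 further: plate controls were full GALK reaction for no effect and reaction lacking GALK for full effect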
#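 Luminescent ATP-depletion readout (Kinase-Glo Plus) after 1 h room-temperature incubation of human GALK (5 nM) with galactose 100 µM and ATP 35 µM, pH 8.0 HEPES/Mg2+ buffer; compounds tested in qHTS format.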
# B2AR arrestin ag – qHTS assay of beta-arrestin-biased ligands of beta2-adrenergic receptor: NCGC Sytravon Library Screen. Beta-2 adrenergic receptor (Homo sapiens), P07550. HTLA Tango cells, beta-arrestin recruitment, luciferase luminescence, 18 h. Potency, µM (top dose mostly 46.1 µM), hits mostly activators. AID 1347077, 2019. 44,000 tested, under 10 active;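 further: potency means the concentration at half of the fitted maximal effect; 0% = DMSO and full agonism = EC100 isoproterenol or metaproterenol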
#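 Tango cell line, 1% FBS DMEM; cpd titration up to 46 microM; 18 hr, 37 degrees C, 5% CO2. Luciferin/ATP substrate mix added, 15 min RT, luminescence. %Activity, CRC fitting, curve-class categorization.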
# Starred values were filed as active, the others as inactive; i = inactive; u = inconclusive; x = no result shown. Unless noted, the call rests on the fitted dose curve; in most records, active means well fitted curve in the direction sought with a large enough effect; inconclusive means small, poorly fitted or top-dose-only effect, or another doubt; inactive means no such curve, though single readings can be large; an effect the other way counts as inactive or inconclusive.
SMILES,PTAP-TSG101 blk,GPR32 ag,GALK inh,B2AR arrestin ag
CCOc1ccccc1NC(=O)c1c(NC(=O)c2ccncc2)sc2c1CCC(C(C)(C)C)C2 (stereo not given),i,113.1*,1.8%,i
COc1cccc(CNC(=O)Cn2nc(-c3ccc(Cl)cc3)ccc2=O)c1,i,76.2*,-0.9%,i
CC(C)CC(=O)Nc1ccc(Cl)c(-c2nc3ccccc3[nH]2)c1,i,31.8,-0.2%,i
COc1cccc(CNS(=O)(=O)c2ccc3[nH]c4c(c3c2)CCCCC4)c1,i,64.5*,2.1%,i
COc1ccc(CC(=O)NCCc2csc(-c3cccc(F)c3)n2)cc1OC,i,27.7,2.2%,i
COc1ccc(-c2csc(=Nc3ccccc3)n2CCO)cc1F,i,96.3*,8.4%,i
C[C@]1(Cn2ccnn2)[C@H](C(=O)O)N2C(=O)C[C@H]2S1(=O)=O,x,-5.1,x,x
CCOC(=O)c1c(C)[nH]c(C)c1S(=O)(=O)N1CCN(c2ccc(Cl)cc2)CC1,i,68.0*,-3.7%,i
Cc1cc(OCC(=O)N2CCC(c3nc4ccccc4s3)CC2)ccc1Cl,i,78.0*,0.0%,i
CCc1cccc(C)c1NC(=O)c1cc(S(=O)(=O)N(C)Cc2ccccc2)ccc1F,i,-0.6,3.3%,i
CC(C)C(=O)Nc1cccc(C2CN3CCSC3=N2)c1 (stereo not given),x,-0.5,x,x
O=C(Cn1c(=O)oc2cc(S(=O)(=O)NCc3ccccc3)ccc21)Nc1cccc(F)c1,i,67.3*,-3.3%,i
COc1ccc(Cl)cc1NC(=O)Cn1c(=O)n(Cc2nc(C)no2)c(=O)c2ccccc21,i,-14.4,3.0%,i
CCc1ccc(Sc2cc(C(=O)NCc3cccc(OC)c3)c3ccccc3n2)cc1,i,5.6,-4.4%,i
COc1ccc(OC)c(NS(=O)(=O)c2ccc3[nH]c4c(c3c2)CCCCC4)c1,i,2.2,1.1%,i
Cc1cn([C@H]2C[C@H](F)[C@@H](CO)O2)c(=O)[nH]c1=O,x,-21.1,x,x
Cc1ccc(NC(=O)CSc2n[nH]c(-c3ccc(F)cc3)n2)cc1F,i,66.8*,-0.3%,i
CC1CCN(S(=O)(=O)c2ccc3c(c2)N(CC(=O)NCc2ccccc2)C(=O)CO3)CC1,i,-2.6,-0.5%,i
Cc1ccc(-n2ncc3c(NC4CCCC4)ncnc32)cc1,i,112.3*,-2.4%,i
c1cnc2cc3c(cc2n1)C1CNCC3C1,x,4.5,x,x
CCC(C(=O)O)c1ccc(N2Cc3ccccc3C2=O)cc1 (stereo not given),x,16.0,x,x
CC1(C)O[C@@H]2C[C@H]3[C@@H]4CCC5=CC(=O)C=C[C@]5(C)[C@@H]4[C@@H](O)C[C@]3(C)[C@]2(C(=O)CO)O1,x,6.4,x,x
Cc1cccc(CNC(=O)CCCN2C(=O)CCn3nc(-c4cn(C)c5ccccc45)cc32)c1,i,-7.9,-0.3%,i
C[C@H]1C[C@H](O)c2ccsc2S1(=O)=O,x,-8.2,x,x
CC(=O)c1cccc(NC(=O)Cn2c(=O)oc3cc(S(=O)(=O)NCc4ccccc4)ccc32)c1,i,-3.2,-1.6%,i
SMILES,PTAP-TSG101 blk,GPR32 ag,GALK inh,B2AR arrestin ag
CCC(C)(C)c1ccc(CC(C)CN2C[C@@H](C)O[C@@H](C)C2)cc1 (stereo not given in full),x,112.6*,x,x
O=C(NCCc1csc(-c2ccc(F)cc2)n1)c1ccco1,i,109.1*,1.0%,i
Cc1c(Cl)cccc1NC(=O)c1ccc2snnc2c1,i,-29.8,-2.0%,i
CCc1ccc(Sc2cc(C(=O)NCCCN3CCCC(C)C3)c3ccccc3n2)cc1 (stereo not given),i,88.0*,2.7%,i
COC(=O)c1c(NC(=O)c2cc3ccccc3c(=O)o2)sc2c1CCCC2,i,7.4,0.0%,i
COc1ccc2cc1Oc1cc3c(cc1OC)CC[N+](C)(C)[C@H]3Cc1ccc(cc1)Oc1c(OC)c(OC)cc3c1[C@@H](C2)[N+](C)(C)CC3,x,22.0,x,x
Cc1cccc(CNC(=O)CN2C(=O)CCn3nc(-c4cn(C)c5ccccc45)cc32)c1,i,107.3*,1.4%,i
CCOc1cccc(C(=O)Nc2ccc3oc(-c4ccncc4)nc3c2)c1,i,u,1.2%,i
O=C(COc1ccc(F)cc1)OCc1cc(=O)n2nc(C3CC3)sc2n1,i,96.8*,1.0%,i
CCOC(=O)NNc1ccc(N(CC)CC(C)O)nn1 (stereo not given),x,5.4,x,x
Cc1ccc(NS(=O)(=O)c2ccc3[nH]c4c(c3c2)CCCCCC4)cc1,i,101.7*,0.4%,i
O=C(Nc1ccccc1)c1ccc(Cl)c(S(=O)(=O)Nc2ccccc2)c1,i,91.4*,7.9%,i
CCC(=O)C1=C(c2ccc(C)cc2)N(C(=O)CC)n2c(nnc2C2CCCCC2)S1,i,-39.1,0.3%,i
CCCOc1ccc(C(=O)Nc2cccc(-c3nc4ccccc4[nH]3)c2)cc1,i,82.5*,5.7%,i
Cc1ccccc1C(=O)Nc1sc2c(c1C(=O)O)CCC(C(C)(C)C)C2 (stereo not given),i,-0.5,-4.7%,i
O=C(Nc1ccc(O)c(-c2nc3ccccc3o2)c1)c1ccco1,i,84.1*,-0.8%,i
O=C(CS(=O)(=O)c1cccc2nsnc12)N1CCN(c2ccc(F)cc2)CC1,i,11.4,4.6%,i
Cc1ccc(Cl)cc1NC(=O)c1ccc2snnc2c1,i,85.3*,4.7%,i
COc1ccc(S(=O)(=O)N2CCC(n3c(C)nc4cccnc43)CC2)cc1Cl,i,70.1*,3.9%,i
O=C(COc1ccccc1F)Nc1ccc2nc(SCCOc3ccccc3)sc2c1,i,98.9*,0.0%,i
Cc1cccc(CCNC(=O)c2cc3ccccn3n2)c1,i,101.4*,1.8%,i
COc1ccc(NS(=O)(=O)c2ccc3[nH]c4c(c3c2)CCCC4)cc1OC,i,13.7,1.0%,i
COc1ccccc1-c1nc(SCC(=O)c2ccc(Cl)cc2)n[nH]1,i,u,0.0%,i
O=C(c1ccccc1)N1CCc2cc(CNS(=O)(=O)c3ccccc3Cl)ccc21,i,0.2,-1.4%,i
